# PubChem BioAssay (EPA / NIEHS)
# Inconclusive results are not listed. The source made the active and inactive calls. Rule for the calls, unless noted: active = hit-call score of the fitted dose curve at least 0.9, where 1 is the maximum; inconclusive = response in the unintended direction; inactive = score below 0.9.
# Tests used:
# [1] = ATG_TAL_CIS: Attagene CIS-FACTORIAL HepG2 Assay for human TAL Basal Promoter (AID 2282966; active = hit-call score of the fitted dose curve at least 0.9, where 1 is the maximum; inactive = score below 0.9;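 note: background control endpoint measuring basal TAL promoter reporter mRNA not a specific factor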); details: HepG2 Attagene cis-factorial TAL promoter reporter; actives raise or lower the signal
# Procedure, shortened: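 HepG2, transient MRTU transfection, 24 h compound exposure; RNA → oligo(dT) RT → PCR → 6-FAM primer extension → HpaI digest → CE fluorescence. Bidirectional curve fit vs DMSO. Background-control readout.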
# [2] = ATG_TGFb_CIS: Attagene CIS-FACTORIAL HepG2 Assay for human Transforming Growth Factor (TGF) (AID 2282967; active = hit-call score of the fitted dose curve at least 0.9, where 1 is the maximum; inactive = score below 0.9); details: HepG2 Attagene CIS TGFb reporter, mRNA transcription; actives raise or lower the signal
# Procedure, shortened: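 Endogenous TGFB1-linked transcription factor activity read as reporter mRNA via RT-PCR and capillary electrophoresis, 24 h after dosing transiently transfected HepG2 cells. Gain or loss of signal fitted relative to DMSO.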
# [3] = ATG_VDRE_CIS: Attagene CIS-FACTORIAL HepG2 Assay for human Vitamin D Receptor Element (VDRE) (AID 2282968; active = hit-call score of the fitted dose curve at least 0.9, where 1 is the maximum; inactive = score below 0.9); details: HepG2 VDRE cis-reporter transcription, actives raise or lower the signal
# Procedure, shortened: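 Measures endogenous factor activity through cis-element-driven reporter transcripts in transiently transfected HepG2. Cells are treated 24 h; reporter mRNA is quantified by RT-PCR and capillary electrophoresis; fitting is bidirectional.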
# [4] = molecular target: Estrogen receptor (Homo sapiens) (UniProt P03372); test: ATG_ERa_TRANS: Attagene TRANS-FACTORIAL HepG2 Assay for human Estrogen Receptor alpha (ERa) (AID 2282970); details: HepG2 Attagene TRANS ERa GAL4 reporter, mRNA
# Procedure, shortened: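 Reporter mRNA induction after 24 hours, detected by fluorescent RT-PCR and capillary electrophoresis, gives the read-out. Cells are HepG2 transiently transfected with GAL4-UAS reporter transcription units responding to chimeric NR-Gal4. Activity is taken as gain of signal over DMSO baseline.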
# [5] = molecular target: X-box-binding protein 1 (Homo sapiens) (UniProt P17861); test: ATG_Xbp1_CIS: Attagene CIS-FACTORIAL HepG2 Assay for human X-box Binding Protein 1 (XBP1) (AID 2282972; active = hit-call score of the fitted dose curve at least 0.9, where 1 is the maximum; inactive = score below 0.9); details: HepG2 XBP1 cis-element reporter, Attagene multiplex; actives raise or lower the signal
# Procedure, shortened: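 Changes in reporter transcript abundance, read by RT-PCR and capillary electrophoresis, reflect endogenous transcription factor activity. Transfected HepG2 cells received compound for 24 hours; DMSO defined baseline for bidirectional analysis.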
# [6] = ATG_GAL4_TRANS: Attagene TRANS-FACTORIAL HepG2 Assay for GAL4 (Internal Marker) (AID 2282976); details: HepG2 Attagene TRANS GAL4 internal marker reporter
# Procedure, shortened: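 RT-PCR/capillary electrophoresis readout of reporter mRNA. HepG2, transient MRTU transfection (GAL4-UAS reporters), 24 h compound exposure. Background-control endpoint, positive direction vs DMSO baseline.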
# [7] = molecular target: Oxysterols receptor LXR-beta (Homo sapiens) (UniProt P55055); test: ATG_LXRb_TRANS: Attagene TRANS-FACTORIAL HepG2 Assay for human Liver X Receptor beta (LXRb) (AID 2282981); details: HepG2 Attagene TRANS GAL4-LXRb reporter, mRNA
# Procedure, shortened: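 After 24 h of chemical treatment, transfected HepG2 cells yield total RNA; reporter cDNA is PCR-amplified, FAM-labelled, HpaI-cut and run on capillary electrophoresis. Signal reflects chimeric LXRb-Gal4 activity on GAL4-UAS reporters.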
# [8] = ATG_M_06_TRANS: Attagene TRANS-FACTORIAL HepG2 Assay for M06 Transcription Factor (Internal Marker) (AID 2282983); details: HepG2 Attagene TRANS M06 internal marker reporter
# Procedure, shortened: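 Read-out: fluorescent reporter cDNA fragments resolved by capillary electrophoresis after RT-PCR and HpaI cut. Source cells were HepG2 carrying transfected multi-reporter GAL4 constructs, dosed 24 h. Increase over DMSO control analysed.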
# [9] = ATG_M_19_TRANS: Attagene TRANS-FACTORIAL HepG2 Assay for M19 Transcription Factor (Internal Marker) (AID 2282974); details: HepG2 Attagene TRANS-FACTORIAL M19 internal marker reporter
# Procedure, shortened: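 Using RT-PCR and capillary electrophoresis, reporter mRNA from transiently transfected human HepG2 cells was quantified following 24 h exposure; activity was fitted in the positive direction against DMSO.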
# [10] = molecular target: Nuclear receptor subfamily 4 group A member 2 (Homo sapiens) (UniProt P43354); test: ATG_NURR1_TRANS: Attagene TRANS-FACTORIAL HepG2 Assay for human Nuclear Receptor Related Protein 1 (NURR1) (AID 2282985); details: HepG2 Attagene TRANS reporter, mRNA readout
# Procedure, shortened: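 Measures transcriptional activation by an exogenous NR-Gal4 chimera in transfected HepG2 liver cells. After 24 h, reporter RNA is reverse-transcribed, amplified and resolved by capillary electrophoresis; DMSO defines baseline.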
# [11] = molecular target: Bile acid receptor (Homo sapiens) (UniProt Q96RI1); test: ATG_FXR_TRANS: Attagene TRANS-FACTORIAL HepG2 Assay for Farnesoid X Receptor (FXR) (AID 2282979); details: HepG2 Attagene TRANS FXR-GAL4 reporter transcription;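 note: hits raise reporter mRNA above DMSO so AC50 marks FXR activation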
# Procedure, shortened: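 Read-out: fluorescent reporter transcripts quantified by capillary electrophoresis after RT-PCR of total RNA. Source cells were HepG2 transiently carrying chimeric NR-GAL4 plus GAL4-UAS reporter units, dosed 24 h. Activity fitted upward relative to DMSO baseline.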
# [12] = molecular target: Nuclear receptor subfamily 1 group I member 3 (Homo sapiens) (UniProt Q14994); test: ATG_CAR_TRANS: Attagene TRANS-FACTORIAL HepG2 Assay for human Constitutive Androstane Receptor (CAR) (AID 2282969); details: HepG2 Attagene TRANS-FACTORIAL CAR reporter;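 note: activators raise reporter mRNA above DMSO so AC50 marks induction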
# Procedure, shortened: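 Signal is reporter mRNA induction relative to DMSO, measured 24 h after dosing by RT-PCR with fluorescent primer extension and capillary electrophoresis. Human HepG2 liver cells carried transiently transfected chimeric NR-Gal4/GAL4-UAS reporter constructs.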
# [13] = molecular target: Androgen receptor (Homo sapiens) (UniProt P10275); test: ATG_AR_TRANS: Attagene TRANS-FACTORIAL HepG2 Assay for human Androgen Receptor (AR) (AID 2282973); details: HepG2 Attagene TRANS-FACTORIAL AR reporter transcription
# Procedure, shortened: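 Readout is reporter transcript abundance, quantified by fluorescent RT-PCR products separated on capillary electrophoresis. Human HepG2 liver cells carried transiently transfected NR-Gal4 chimera plus GAL4-UAS reporter constructs and were dosed for 24 h; activity scored upward versus DMSO.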
# [14] = molecular target: Oxysterols receptor LXR-alpha (Homo sapiens) (UniProt Q13133); test: ATG_LXRa_TRANS: Attagene TRANS-FACTORIAL HepG2 Assay for human Liver X Receptor alpha (LXRa) (AID 2282980); details: HepG2 Attagene TRANS reporter, LXRa transactivation
# Procedure, shortened: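 Read-out: reporter transcript levels by RT-PCR plus capillary electrophoresis, fluorescence intensity. Transiently transfected HepG2, exogenous NR-GAL4 chimera, GAL4-UAS reporters; 24 h compound exposure. Activity = increase over DMSO negative control.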
# [15] = molecular target: Steroid hormone receptor ERR1 (Homo sapiens) (UniProt P11474); test: ATG_ERRa_TRANS: Attagene TRANS-FACTORIAL HepG2 Assay for human Estrogen-Related Receptor alpha (ERRa) (AID 2282971); details: HepG2 Attagene TRANS reporter, ERRa transactivation
# Procedure, shortened: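 Transfected HepG2, 24 h dosing, ERRa-Gal4 chimera driving GAL4-UAS reporter. Readout: reporter mRNA via RT-PCR plus capillary electrophoresis (fluorescence). Positive direction vs DMSO control.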
# [16] = molecular target: Glucocorticoid receptor (Homo sapiens) (UniProt P04150); test: ATG_GR_TRANS: Attagene TRANS-FACTORIAL HepG2 Assay for human Glucocorticoid Receptor (GR) (AID 2282978); details: HepG2 Attagene TRANS GR reporter, mRNA transcription;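 note: activators score as hits since higher reporter transcript over DMSO is fitted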
# Procedure, shortened: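 Exogenous NR-GAL4 fusion activity was assessed through induced GAL4-UAS reporter transcripts in transfected human HepG2 cells, quantified after 24 h by RT-PCR and fluorescent capillary electrophoresis with DMSO as baseline.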
# [17] = molecular target: Hepatocyte nuclear factor 4-alpha (Homo sapiens) (UniProt P41235); test: ATG_HNF4a_TRANS: Attagene TRANS-FACTORIAL HepG2 Assay for human Hepatocyte Nuclear Factor 4 alpha (HNF4a) (AID 2282982); details: HepG2 HNF4a transactivation reporter, mRNA readout
# Procedure, shortened: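 Multiplexed reporter assay: transfected HepG2, 24 h exposure, total RNA → oligo(dT) RT → PCR → 6-FAM extension → HpaI digest → CE fluorescence. DMSO = negative control.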
# [18] = molecular target: Estrogen-related receptor gamma (Homo sapiens) (UniProt P62508); test: ATG_ERRg_TRANS: Attagene TRANS-FACTORIAL HepG2 Assay for human Estrogen-Related Receptor gamma (ERRg) (AID 2282977); details: HepG2 Attagene TRANS reporter, ERRg transactivation;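 note: hits increase reporter signal over DMSO so potencies reflect activators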
# Procedure, shortened: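 Readout: fluorescent reporter-mRNA fragments resolved by capillary electrophoresis after RT-PCR and HpaI cut. Cells: transiently transfected HepG2 carrying GAL4-UAS reporters driven by exogenous NR-Gal4 chimeras, dosed 24 h. Activity fitted upward relative to DMSO baseline.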
# Sequence of Nuclear receptor subfamily 4 group A member 2 (Homo sapiens) (P43354 whole entry, looked up, the tested form may be a part): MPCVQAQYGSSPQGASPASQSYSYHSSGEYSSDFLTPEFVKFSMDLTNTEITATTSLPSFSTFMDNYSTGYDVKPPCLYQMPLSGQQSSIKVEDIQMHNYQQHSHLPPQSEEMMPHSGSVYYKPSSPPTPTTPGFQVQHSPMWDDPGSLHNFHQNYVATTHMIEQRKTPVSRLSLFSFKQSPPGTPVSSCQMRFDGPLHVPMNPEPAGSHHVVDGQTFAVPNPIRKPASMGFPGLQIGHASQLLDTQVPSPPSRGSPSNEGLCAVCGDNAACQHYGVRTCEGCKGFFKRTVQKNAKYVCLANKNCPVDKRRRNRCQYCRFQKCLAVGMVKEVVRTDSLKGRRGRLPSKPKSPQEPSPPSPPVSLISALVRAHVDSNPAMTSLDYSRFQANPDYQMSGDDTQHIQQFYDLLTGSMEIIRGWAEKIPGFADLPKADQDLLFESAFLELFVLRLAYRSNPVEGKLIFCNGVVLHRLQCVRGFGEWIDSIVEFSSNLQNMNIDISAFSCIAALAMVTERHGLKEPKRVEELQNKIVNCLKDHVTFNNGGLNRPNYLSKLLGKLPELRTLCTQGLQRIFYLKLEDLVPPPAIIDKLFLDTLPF
# Sequence of Hepatocyte nuclear factor 4-alpha (Homo sapiens) (P41235 whole entry, looked up): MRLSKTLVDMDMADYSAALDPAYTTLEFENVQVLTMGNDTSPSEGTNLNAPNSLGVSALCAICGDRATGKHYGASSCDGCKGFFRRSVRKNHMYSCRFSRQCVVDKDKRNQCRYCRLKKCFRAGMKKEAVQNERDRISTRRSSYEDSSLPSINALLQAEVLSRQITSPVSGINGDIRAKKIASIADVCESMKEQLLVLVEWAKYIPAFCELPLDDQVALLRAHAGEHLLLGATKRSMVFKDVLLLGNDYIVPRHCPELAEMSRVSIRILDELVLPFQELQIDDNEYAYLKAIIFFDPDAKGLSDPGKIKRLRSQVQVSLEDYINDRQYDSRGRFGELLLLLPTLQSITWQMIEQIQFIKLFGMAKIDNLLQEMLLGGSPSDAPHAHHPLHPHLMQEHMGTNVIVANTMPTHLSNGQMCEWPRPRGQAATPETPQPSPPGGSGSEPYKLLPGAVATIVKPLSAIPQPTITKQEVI
# Sequence of X-box-binding protein 1 (Homo sapiens) (P17861 whole entry, looked up): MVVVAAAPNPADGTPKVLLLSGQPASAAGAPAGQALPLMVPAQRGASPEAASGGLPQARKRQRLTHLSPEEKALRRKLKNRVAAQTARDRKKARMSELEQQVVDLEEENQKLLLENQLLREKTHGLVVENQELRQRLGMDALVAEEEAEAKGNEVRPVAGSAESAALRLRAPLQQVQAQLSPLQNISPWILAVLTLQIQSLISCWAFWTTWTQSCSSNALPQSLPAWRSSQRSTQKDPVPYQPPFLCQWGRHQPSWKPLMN
# Sequence of Glucocorticoid receptor (Homo sapiens) (P04150 whole entry, looked up, the tested form may be a part): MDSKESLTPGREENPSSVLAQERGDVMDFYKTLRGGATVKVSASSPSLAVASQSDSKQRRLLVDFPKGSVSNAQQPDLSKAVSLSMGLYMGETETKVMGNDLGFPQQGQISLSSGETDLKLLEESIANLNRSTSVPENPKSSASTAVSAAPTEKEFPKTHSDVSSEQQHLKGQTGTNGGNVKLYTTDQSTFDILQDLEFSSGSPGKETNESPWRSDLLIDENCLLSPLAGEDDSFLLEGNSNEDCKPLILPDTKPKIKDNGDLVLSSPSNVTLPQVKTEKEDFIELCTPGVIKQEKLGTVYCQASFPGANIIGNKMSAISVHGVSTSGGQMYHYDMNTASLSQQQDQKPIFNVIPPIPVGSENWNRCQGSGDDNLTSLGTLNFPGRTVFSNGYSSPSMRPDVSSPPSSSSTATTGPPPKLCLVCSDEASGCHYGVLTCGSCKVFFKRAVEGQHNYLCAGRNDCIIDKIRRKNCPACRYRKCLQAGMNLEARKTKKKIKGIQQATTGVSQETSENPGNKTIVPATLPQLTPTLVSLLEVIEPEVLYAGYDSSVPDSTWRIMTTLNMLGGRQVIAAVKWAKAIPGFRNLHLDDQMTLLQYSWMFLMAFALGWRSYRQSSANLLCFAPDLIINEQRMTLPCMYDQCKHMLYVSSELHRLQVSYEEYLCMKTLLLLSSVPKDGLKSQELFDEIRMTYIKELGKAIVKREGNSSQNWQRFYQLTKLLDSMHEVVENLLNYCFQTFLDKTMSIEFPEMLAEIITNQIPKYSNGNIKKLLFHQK
# Sequence of Estrogen receptor (Homo sapiens) (P03372 whole entry, looked up, the tested form may be a part): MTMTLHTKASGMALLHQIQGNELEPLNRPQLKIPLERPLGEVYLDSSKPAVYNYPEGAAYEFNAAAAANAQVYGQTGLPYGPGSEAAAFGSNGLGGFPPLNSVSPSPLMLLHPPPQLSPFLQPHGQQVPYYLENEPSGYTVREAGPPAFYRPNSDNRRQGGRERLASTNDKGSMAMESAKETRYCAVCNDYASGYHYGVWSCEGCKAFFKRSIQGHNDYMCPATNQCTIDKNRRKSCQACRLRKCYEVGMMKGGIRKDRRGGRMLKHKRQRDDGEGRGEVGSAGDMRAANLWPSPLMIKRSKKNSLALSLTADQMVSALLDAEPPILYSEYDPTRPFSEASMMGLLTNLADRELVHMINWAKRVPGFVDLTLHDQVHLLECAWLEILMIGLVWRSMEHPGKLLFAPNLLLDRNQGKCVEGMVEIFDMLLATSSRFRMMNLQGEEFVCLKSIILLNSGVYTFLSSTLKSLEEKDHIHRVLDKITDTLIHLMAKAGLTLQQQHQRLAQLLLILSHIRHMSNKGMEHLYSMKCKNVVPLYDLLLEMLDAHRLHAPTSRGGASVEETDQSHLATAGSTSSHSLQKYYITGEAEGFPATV
# Sequence of Oxysterols receptor LXR-beta (Homo sapiens) (P55055 whole entry, looked up, the tested form may be a part): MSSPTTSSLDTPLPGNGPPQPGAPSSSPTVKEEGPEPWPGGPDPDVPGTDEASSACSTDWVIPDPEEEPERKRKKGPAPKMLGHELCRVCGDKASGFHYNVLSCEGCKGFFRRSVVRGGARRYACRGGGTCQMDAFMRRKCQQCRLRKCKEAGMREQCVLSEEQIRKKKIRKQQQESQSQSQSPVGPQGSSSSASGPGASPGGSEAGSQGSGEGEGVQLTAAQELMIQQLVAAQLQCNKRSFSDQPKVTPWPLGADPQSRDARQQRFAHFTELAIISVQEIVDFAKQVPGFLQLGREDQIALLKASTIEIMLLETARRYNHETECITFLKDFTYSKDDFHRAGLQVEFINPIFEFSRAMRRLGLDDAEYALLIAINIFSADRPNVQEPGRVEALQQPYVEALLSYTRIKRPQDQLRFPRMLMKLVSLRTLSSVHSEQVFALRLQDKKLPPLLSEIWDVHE
# Sequence of Steroid hormone receptor ERR1 (Homo sapiens) (P11474 whole entry, looked up, the tested form may be a part): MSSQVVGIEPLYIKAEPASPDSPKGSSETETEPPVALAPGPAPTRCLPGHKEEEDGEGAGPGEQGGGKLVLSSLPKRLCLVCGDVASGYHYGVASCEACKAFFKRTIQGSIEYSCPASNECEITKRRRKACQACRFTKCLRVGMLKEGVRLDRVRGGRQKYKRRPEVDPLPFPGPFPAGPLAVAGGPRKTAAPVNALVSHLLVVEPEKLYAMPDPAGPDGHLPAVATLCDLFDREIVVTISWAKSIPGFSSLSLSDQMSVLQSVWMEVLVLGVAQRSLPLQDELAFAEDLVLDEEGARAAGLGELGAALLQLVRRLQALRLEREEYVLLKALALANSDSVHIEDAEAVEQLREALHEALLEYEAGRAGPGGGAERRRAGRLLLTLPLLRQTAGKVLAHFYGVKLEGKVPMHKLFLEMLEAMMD
# Sequence of Oxysterols receptor LXR-alpha (Homo sapiens) (Q13133 whole entry, looked up, the tested form may be a part): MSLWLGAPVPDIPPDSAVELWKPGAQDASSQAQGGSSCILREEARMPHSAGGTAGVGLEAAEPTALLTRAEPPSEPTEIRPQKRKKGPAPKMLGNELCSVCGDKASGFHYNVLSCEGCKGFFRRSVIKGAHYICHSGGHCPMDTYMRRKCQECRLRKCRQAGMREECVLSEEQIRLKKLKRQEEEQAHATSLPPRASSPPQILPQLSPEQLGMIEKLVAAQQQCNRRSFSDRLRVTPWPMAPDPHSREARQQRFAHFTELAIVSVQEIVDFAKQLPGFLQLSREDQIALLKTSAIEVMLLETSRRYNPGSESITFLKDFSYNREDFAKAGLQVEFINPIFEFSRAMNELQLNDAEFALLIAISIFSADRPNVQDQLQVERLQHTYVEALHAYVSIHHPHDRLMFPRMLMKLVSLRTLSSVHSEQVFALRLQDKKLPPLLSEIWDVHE
# Sequence of Bile acid receptor (Homo sapiens) (Q96RI1 whole entry, looked up, the tested form may be a part): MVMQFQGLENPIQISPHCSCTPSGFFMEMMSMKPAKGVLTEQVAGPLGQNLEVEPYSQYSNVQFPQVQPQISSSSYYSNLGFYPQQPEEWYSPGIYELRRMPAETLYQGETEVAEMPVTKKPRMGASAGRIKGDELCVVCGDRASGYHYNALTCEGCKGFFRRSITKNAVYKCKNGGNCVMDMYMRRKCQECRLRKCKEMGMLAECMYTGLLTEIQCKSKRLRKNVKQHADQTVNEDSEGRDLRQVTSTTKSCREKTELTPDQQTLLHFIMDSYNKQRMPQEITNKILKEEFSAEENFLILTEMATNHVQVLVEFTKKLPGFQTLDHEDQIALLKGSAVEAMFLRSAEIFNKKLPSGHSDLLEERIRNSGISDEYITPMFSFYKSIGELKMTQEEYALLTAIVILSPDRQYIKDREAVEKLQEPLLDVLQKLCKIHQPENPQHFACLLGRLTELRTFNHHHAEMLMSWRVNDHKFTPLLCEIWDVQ
# Sequence of Nuclear receptor subfamily 1 group I member 3 (Homo sapiens) (Q14994 whole entry, looked up, the tested form may be a part): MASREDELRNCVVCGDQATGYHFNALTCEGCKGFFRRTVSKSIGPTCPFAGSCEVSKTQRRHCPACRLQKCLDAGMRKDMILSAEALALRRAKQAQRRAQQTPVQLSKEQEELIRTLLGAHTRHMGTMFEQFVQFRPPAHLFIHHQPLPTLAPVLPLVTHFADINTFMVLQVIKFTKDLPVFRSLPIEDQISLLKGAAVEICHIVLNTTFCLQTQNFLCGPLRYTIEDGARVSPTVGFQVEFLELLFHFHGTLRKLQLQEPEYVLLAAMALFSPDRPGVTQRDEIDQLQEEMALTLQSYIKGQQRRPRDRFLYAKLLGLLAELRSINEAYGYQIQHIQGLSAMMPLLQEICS
structure (smiles),measurement,setting,value
CCCN(CCC)N=O,outcome,[1],inactive
same,outcome,[2],inactive
same,outcome,[3],inactive
same,outcome,[4],inactive
same,outcome,[5],inactive
same,outcome,[6],inactive
same,outcome,[7],inactive
same,outcome,[8],inactive
Cc1cc2c3c(c1)C(c1ccccc1)=N[C@@H](NC(=O)c1ccncc1)C(=O)N3CC2,outcome,[1],inactive
same,outcome,[2],inactive
same,AC50,[3],5.69 µM (active)
same,outcome,[4],inactive
same,AC50,[5],100 µM (active)
same,outcome,[9],inactive
same,outcome,[6],inactive
same,outcome,[10],inactive
O=NN(c1ccccc1)c1ccccc1,outcome,[1],inactive
same,outcome,[2],inactive
same,AC50,[4],23.6 µM (active)
same,outcome,[5],inactive
same,outcome,[11],inactive
same,outcome,[8],inactive
O=C(NC(=O)c1c(F)cccc1F)Nc1cc(Cl)c(OC(F)(F)C(F)F)c(Cl)c1,outcome,[1],inactive
same,outcome,[2],inactive
same,outcome,[12],inactive
same,outcome,[4],inactive
same,outcome,[5],inactive
same,outcome,[13],inactive
same,outcome,[6],inactive
same,outcome,[14],inactive
same,outcome,[8],inactive
Cc1ccc(O)c(C)c1,outcome,[1],inactive
same,outcome,[2],inactive
same,outcome,[4],inactive
same,outcome,[15],inactive
same,outcome,[5],inactive
same,outcome,[9],inactive
same,outcome,[6],inactive
same,outcome,[16],inactive
CCSC(=O)N(CC)C1CCCCC1,outcome,[1],inactive
same,outcome,[2],inactive
same,AC50,[3],18.1 µM (active)
same,outcome,[4],inactive
same,outcome,[5],inactive
same,outcome,[9],inactive
same,outcome,[7],inactive
Cc1cccc(C)c1N,outcome,[1],inactive
same,outcome,[2],inactive
same,outcome,[5],inactive
same,outcome,[6],inactive
same,outcome,[16],inactive
same,outcome,[11],inactive
same,outcome,[17],inactive
same,outcome,[8],inactive
C=CC(N)=O,outcome,[1],inactive
same,outcome,[2],inactive
same,AC50,[3],100 µM (active)
same,outcome,[15],inactive
same,outcome,[5],inactive
same,outcome,[6],inactive
same,outcome,[18],inactive
same,outcome,[14],inactive
same,outcome,[7],inactive
same,outcome,[17],inactive
same,outcome,[8],inactive
same,outcome,[10],inactive
O=C(NC(=O)c1cc(F)c(F)cc1Cl)Nc1cc(F)ccc1N1CCC(C(=O)O)CC1,outcome,[1],inactive
same,outcome,[2],inactive
same,outcome,[3],inactive
same,outcome,[5],inactive
same,outcome,[9],inactive
same,outcome,[6],inactive
same,outcome,[16],inactive
same,outcome,[7],inactive
same,outcome,[17],inactive
same,outcome,[10],inactive
